Screening data from PubChem.
CDC25B CDK2 inh: primary biochemical HTRF screen for blockers of M-phase inducer phosphatase 2 binding to CDK2/cyclin A; P30305+P24941; HTRF CDC25B-CDK2/CyclinA binding, anti-His/anti-Flag; hits give high values; z-score (concentration not given with the values); actives 0.72% (n = 94,000); AID 1259370, 2018; in the data active = z-score above about 3.2
HIV TAR-Tat: TAR RNA-Tat peptide displacers, HIV-1, primary screen, biochemical, FRET, FAM/TAMRA-labeled Tat; HIV-1 TAR RNA, Tat peptide displacement FRET; hits give high values; z-score (concentration not given with the values); actives 0.6% (n = 100,000); AID 1259389, 2018; active = z-score of 3 or more in at least 2 runs
Starred values were filed as active, the others as inactive; x = not tested or not shown. The list is not random: actives were taken first. Their share in the collection is about 0.9%.

SMILES	CDC25B CDK2 inh	HIV TAR-Tat
O=C(Nc1ccc2c(c1)OCO2)c1cnn(-c2ccccc2)c1C1CCNCC1	x	0.73
Cc1ccc(C(=O)NC(=S)Nc2ccc(O)c(-c3nc4ccccc4s3)c2)cc1[N+](=O)[O-]	-3.78	x
CCn1c2ccccc2c2cc(C3C=C(C(=O)O)Nc4nnnn43)ccc21 (stereo not given)	x	1.38
c1ccc(-c2c3ssnc-3c3ccccc23)cc1	16.8*	x
COc1ccc(/C(O)=C2\C(=O)C(=O)N(CCN(C)C)C2c2ccccc2F)cc1 (stereo not given)	-0.1	1.29
Cc1cccc(N2CCN(c3cc(C(=O)O)c4cc(N)ccc4n3)CC2C)c1 (stereo not given)	x	6.55*
COc1cccc(C2NC(=O)c3c(sc4c3CCN(C)C4)N2)c1OC (stereo not given)	-0.33	-1.8
CCOc1cc(CNc2ccc(O)cc2)cc(Br)c1OCc1cccs1	-0.71	-6.52
CC1CC(C)CN(c2cc(NCCCC(=O)O)c3c4c(onc24)-c2ccccc2C3=O)C1 (stereo not given)	3.04*	-1.81
O=c1c(-c2ccccc2)c(C(F)(F)F)oc2c(CN3CCCC3)c(O)ccc12	15.3*	0.65
CCc1ccc(S(=O)(=O)Nc2cc3c4c(oc3c3ccccc23)CCCC4=O)cc1	18*	x
O=C(CSc1nc2ccccc2c(=O)[nH]1)NC1CCCC1	x	3.21
CCOc1ccc(C2/C(=C(/O)c3ccc(C)cc3)C(=O)C(=O)N2c2cccnc2)cc1 (stereo not given)	0.11	-0.47
COc1ccc(-c2c3c(=O)n(C)c(=O)n(C)c3c3n2C(C)(C)COC3c2ccc(OC)cc2)cc1 (stereo not given)	-1.67	1.47
Cc1ccc(SCC(=O)OCc2cc(=O)n3cc(C)sc3n2)cc1	x	0.1
Cc1ccc(C)n1-c1sccc1C(=O)NN	-1.57	x
CC(C)CC(=O)Nc1ccc2nc(SCC(=O)N(C)c3ccccc3)sc2c1	-1.92	1.75
O=C(CCc1nnc2ccc(NCc3ccc4c(c3)OCO4)nn12)Nc1nccs1	x	1.71
Cc1ccc2c(=O)c(C(=O)O)c[nH]c2n1	1.51	19.6*
Cc1ccc(CCNC(=O)c2ccc(C)c(NC3=NC4CS(=O)(=O)CC4S3)c2)cc1 (stereo not given)	-2.02	2.53
O=C1CC(c2ccco2)Cc2[nH]c(=O)c(-c3nc(-c4ccccc4)cs3)cc21 (stereo not given)	16.8*	-4.36
O=C(CSc1ncnc2c1sc1cccc(F)c12)NCCc1ccco1	x	11.7*
Cc1ccccc1N1CSC2=C(C#N)C(c3ccc(Cl)cc3)CC(=O)N2C1 (stereo not given)	2	-2.59
O=C1Nc2ccc(S(=O)(=O)Nc3ccc4oc5c(c4c3)CCCC5)c3cccc1c23	-1.87	6.34*
OCC1O[C@H]([S-])[C@@H](O)C(O)[C@@H]1O.[Au+] (stereo not given in full)	19.3*	x
SMILES	CDC25B CDK2 inh	HIV TAR-Tat
N#CC1=C2SCN(c3cccc(Cl)c3)CN2C(=O)CC1c1ccc(F)cc1 (stereo not given)	7.39*	-0.98
COc1ccc(C2CC(=O)N3CN(C(C)c4ccccc4)CSC3=C2C#N)cc1 (stereo not given)	5.31*	-1.92
Cc1ccccc1/C=C/c1nn2c(-c3ccoc3C)nnc2s1	-1.16	0.29
O=C(CN1C(=O)CSc2ncccc21)NCCCSC1CCCCC1	-1.08	-1.05
Nc1ccc2nc(/C=C/c3ccccc3)[nH]c2c1	-2.81	-1.33
COc1cccc2c1Oc1ncccc1N(C(=O)CCC(=O)O)C2	1.76	0.06
CCCN1CCN(c2cc(NCCCC(=O)O)c3c4c(onc24)-c2ccccc2C3=O)CC1	-2	-5.83
COc1ccc(NS(=O)(=O)c2ccc3c4c(cccc24)C(=O)N3)cc1	-0.99	2.24
CC1Cc2cc(S(=O)(=O)NCCC3=CCCCC3)ccc2N1C(=O)C1CCC1 (stereo not given)	x	1.28
COc1ccc(S(=O)(=O)N2CCC(c3ccncc3)CC2)cc1	x	0.46
Cc1ccc(C(=O)Nc2ccc(S(=O)(=O)O)c3cc(S(=O)(=O)O)cc(S(=O)(=O)O)c23)cc1NC(=O)c1cccc(NC(=O)Nc2cccc(C(=O)Nc3cc(C(=O)Nc4ccc(S(=O)(=O)O)c5cc(S(=O)(=O)O)cc(S(=O)(=O)O)c45)ccc3C)c2)c1	4.72*	-10.8
O=C(O)C1CCN(S(=O)(=O)c2ccccc2Cl)CC1	-1.26	1.7
O=C(Cn1c(=O)c2cccn2c2ccc(F)cc21)NC1CCCCC1	x	-1.2
N#CC1=C2SCN(Cc3ccccc3)CN2C(=O)CC1c1cccs1 (stereo not given)	5.21*	-0.52
O=C(Nc1cccc(Cl)c1)C1CCN(c2ccccc2)C1=O (stereo not given)	x	0.92
CC1CN(C(=O)Nc2ccc(F)cc2)c2cc(Cl)ccc2O1 (stereo not given)	-2.58	0.53
CCc1ccc(C2CC(=O)Nc3cc4c(cc32)OCCO4)cc1 (stereo not given)	4.41*	0.55
Cc1[nH]n2c(=O)cc(CSc3nnnn3-c3ccccc3)nc2c1-c1ccc(Cl)cc1	-2.16	23.5*
CCCCN1CCS(=O)(=O)c2c(Cl)c(N3CCOCC3)nc(Oc3ccc(F)cc3)c21	7.76	0.06
COC(=O)c1sccc1NC(=O)Cn1c(C)cc(C)c(C#N)c1=O	x	0.7
Cc1cc2nc(CSc3ccccc3N)c(=O)[nH]c2cc1C	x	-0.63
O=c1c2[nH]c3ccccc3c2ncn1CCCN1CCN(C2CCCCC2)CC1	-1.91	3.15
Cc1nc2nc(-c3ccco3)[nH]n2c(=O)c1Cc1ccccc1	12.6*	1.08
O=C1C(NC2CCCCC2)=C(N2CCCCC2)C(=O)c2ccccc21	5.01*	x
CSc1nc(NCCCO)c(C#N)c(-c2ccccc2)n1	-0.27	0.52
SMILES	CDC25B CDK2 inh	HIV TAR-Tat
Cn1nc(C(=O)Nc2ccccc2Cl)c2c1-c1ccccc1SC2	0.39	0.42
O=C(NC1CCCCC1)c1cc(-c2ccncc2)nc2ccc(S(=O)(=O)N3CCOCC3)cc12	x	1.68
CC1CCCCC1NC(=O)CCCc1cn(C)c2ccccc12 (stereo not given)	x	1.3
O=C1O[C@H]([C@@H](O)CO)C(O)=C1O	x	0.06
COc1cc2occ(-c3cc4c(cc3OC)OCO4)c(=O)c2cc1OC	x	0.74
Nc1ncc(C2=C(Cl)C(O)C(Cl)=C(Cl)C2O)s1 (stereo not given)	20.3*	x
Cc1cc(=O)[nH]c(-c2cccs2)n1	0.45	x
O=C1CC(c2ccco2)Cc2[nH]c(=O)c(-c3nc(-c4cccc(Cl)c4)cs3)cc21 (stereo not given)	9.38	6.61
Cc1ccc(-c2noc(CNS(=O)(=O)c3ccc(Br)cc3)n2)cc1	-0.31	2.68
COc1cccc(O)c1O	x	13.4*
COc1ccc2ccccc2c1C1CC(=O)N2CN(c3ccc(F)cc3)CSC2=C1C#N (stereo not given)	2.64	0.3
C=CCN1CC(c2nc3ccccc3n2Cc2ccc(F)cc2)CC1=O (stereo not given)	-1.47	0.57
O=c1c(O)cc([C@H]2Oc3cc(O)cc(O)c3C[C@H]2O)cc2c([C@H]3Oc4cc(O)cc(O)c4C[C@H]3O)cc(O)c(O)c12	x	17.8*
Cc1cccc(N2CSC3=C(C#N)C(c4ccccc4)CC(=O)N3C2)c1 (stereo not given)	5.25*	-1.13
CCn1c2ccccc2c2cc(CN3CCN(Cc4ccc(SC)cc4)CC3)ccc21	10.7*	x
OCCSc1nnc(COc2ccc(Cl)cc2)n1Cc1ccccc1	-1	0.71
O=c1ccc2cc(O)c(O)cc2o1	x	25.3*
